Here are results for 10 molecules from PubChem BioAssay (NCI).

Holding throughout (assay): NCI-60 one-dose screen, 48 h (100 = growth as untreated, 0 = no growth, -100 = all killed)
The test system of experiment [1] is SR leukemia. The conditions noted are these: 10 µM unless noted.
In experiment [2] the test system is RPMI-8226 leukemia. The conditions noted are these: 10 µM unless noted.
The test system of experiment [3] is OVCAR-8 ovarian. The conditions noted are these: 10 µM unless noted.
Experiment [4] has as its system OVCAR-4 ovarian. The conditions noted are these: 10 µM unless noted.
The test system of experiment [5] is SK-OV-3 ovarian. The conditions noted are these: 10 µM unless noted.
In experiment [6] the test system is IGROV1 ovarian. The conditions noted are these: 10 µM unless noted.
Experiment [7] deals with OVCAR-3 ovarian. The conditions noted are these: 10 µM unless noted.
Experiment [8] deals with NCI/ADR-RES ovarian. The conditions noted are these: 10 µM unless noted.
Experiment [9] concerns T-47D breast. The conditions noted are these: 10 µM unless noted.
The test system of experiment [10] is BT-549 breast. The conditions noted are these: 10 µM unless noted.
The test system of experiment [11] is MDA-MB-435 melanoma. The conditions noted are these: 10 µM unless noted.
The test system of experiment [12] is SW-620 colon. The conditions noted are these: 10 µM unless noted.
Experiment [13] deals with MCF7 breast. The conditions noted are these: 10 µM unless noted.
Experiment [14] has as its system HCT-116 colon. The conditions noted are these: 10 µM unless noted.
Experiment [15] concerns HCC-2998 colon. The conditions noted are these: 10 µM unless noted.
Experiment [16] concerns KM12 colon. The conditions noted are these: 10 µM unless noted.
Experiment [17] relates to OVCAR-5 ovarian. The conditions noted are these: 10 µM unless noted.
The subject of experiment [18] is HS 578T breast. The conditions noted are these: 10 µM.

About 83,000 compounds went through this panel and 20% of them were active in at least one assay; those are over-represented in the sample as a whole.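 Testing used 96-well plates and a 48-hour single-concentration exposure. Example: -40 means 40% of the starting cells died.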 Unmarked numbers belong to inactive results. The source made the active and inactive calls. Rule for the calls: active = growth percent below 10; inactive = the rest.

For `COc1cc(Nc2ccnc3ccc(Br)cc23)cc(OC)c1OC`, the growth in experiment [1] was 15.7%; in experiment [2], 30.4%; in experiment [3], 36.6%; in [4], 62.5%; in experiment [5], 36.6%; in experiment [6], 38.2%. Moreover, the growth in experiment [7] is 29.8%; in experiment [8], 12.8%; in experiment [9], 40.9%; in [10], 53.7%; in experiment [11], -41.5% (active); in experiment [12] it was 19.4%. Further, the growth in experiment [13] was 15.5%; in experiment [14], 21.7%; in experiment [15], 71.4%; in [16] it was 21%.

As to `OC(c1cc(-c2ccc(C(F)(F)F)cc2)nc(-c2ccc(C(F)(F)F)cc2)c1)C1CCCCN1` (stereo not drawn), the growth was -64.8% (active) in [1]; -64.5% (active) in [3]; -77% (active) in experiment [17]; -92% (active) in experiment [4]; -74.3% (active) in experiment [5]; -65.2% (active) in experiment [6]. Further, the growth is -90.4% (active) in experiment [7]; -55.5% (active) in experiment [18]; -68.6% (active) in experiment [8]; -67.9% (active) in experiment [9]; -79% (active) in experiment [10]; -58.3% (active) in [11]. Further, the growth was -70.5% (active) in experiment [12], -80.8% (active) in experiment [13], -77.3% (active) in experiment [14] and -87.7% (active) in experiment [16].

In the case of `CCc1ccc2c(c1)N(CCO)C1=C(C(=O)OC1)C2c1cccc(Br)c1` (stereo not drawn), the growth is 28.6% in [1]; 33.7% in experiment [3]; 36.4% in [17]; 59.9% in experiment [4]; 28.1% in [5]; 39.3% in experiment [6]. In addition, the growth was -10.6% (active) in experiment [7]; 3.25% (active) in [18]; 9.74% (active) in experiment [8]; 47.5% in [9]; 46.6% in experiment [10]; -62.5% (active) in experiment [11]. The growth in [12] is 26.8%; in [13], 21.1%; in experiment [14], 26.9%; in [16], 19.2%.

As to `CCOCC(O)(c1ccc(Cl)cc1)c1ccc(Cl)cc1`, the growth in experiment [1] is 100%; in [3], 103%; in [17], 84.4%; in experiment [4], 112%; in experiment [5], 105%; in experiment [6] it was 101%. For the same molecule, the growth was 112% in experiment [7]; 109% in experiment [18]; 99.7% in experiment [8]; 115% in experiment [10]; 102% in [11]; 97.4% in experiment [12]. The growth is 110% in experiment [13], 93% in experiment [14] and 109% in experiment [15].

Consider `COc1ccc(-c2nc(-c3cc(OC)cc(OC)c3)[nH]c2-c2ccc(OC)cc2)cc1`, for which the growth was 25.3% in experiment [1]; 58.1% in experiment [3]; 77.7% in experiment [17]; 59.7% in experiment [4]; 85.6% in [5]; 71.7% in [6]. The growth is 45.3% in [7]; 81.5% in experiment [18]; 53.9% in [8]; 6.56% (active) in [9]; 51% in experiment [10]; 48.7% in experiment [11]. The growth was 73.6% in experiment [12], 34.9% in experiment [13], 40.8% in experiment [14] and 42.9% in experiment [15].

As to `CC(=O)c1cccc(Nc2ncnc3ccc(NC(=O)c4ccco4)cc23)c1`, the growth was 90.2% in experiment [1]; 75% in [2]; 92.1% in experiment [3]; 89% in experiment [4]; 104% in [5]; 86.1% in experiment [6]. The growth in [18] is 102%; in experiment [8], 92.7%; in experiment [9] it was 77.1%; in [10] it was 96.5%; in experiment [11], 83%; in [12], 115%. The growth was 80.9% in [13], 91% in experiment [14] and 111% in experiment [15].

Consider `C/C=C(\C)C(C(=O)NC1CCCCC1)N(C(=O)C1CCc2cc(F)ccc2O1)c1ccc([N+](=O)[O-])cc1` (stereo not drawn), for which the growth is 101% in experiment [1]; 88.4% in experiment [3]; 93.4% in experiment [17]; 79% in experiment [4]; 90.5% in experiment [5]; 85.8% in experiment [6]. In addition, the growth in experiment [7] is 89.4%; in experiment [18], 80.2%; in experiment [8] it was 85.7%; in experiment [9], 88.1%; in experiment [10], 90.1%; in [11] it was 87.7%. Further, the growth in experiment [12] was 94.9%; in experiment [13] it was 77%; in experiment [14], 60.3%; in experiment [15] it was 98.4%; in experiment [16], 95.8%.

As to `CCCN(CCC)CC(O)COc1ccccc1C(=O)Nc1ccccc1` (stereo not drawn), the growth in experiment [1] is 28.7%; in experiment [2] it was 71.4%; in [3] it was 84.3%; in [4], 85%; in experiment [5] it was 67.4%; in [6], 113%. Further, the growth in experiment [7] was 50.3%; in [18] it was 80.9%; in [9], 97.1%; in [10], 87.1%; in experiment [11] it was -21.1% (active); in experiment [12], 36.9%. Besides, the growth in [13] was 79.9%; in [14] it was 50.6%; in [15], 79.6%; in experiment [16] it was 48.3%.

For `Cn1c(=O)c2[nH]c(Cc3ccc4c(c3)OCO4)nc2n(C)c1=O`, the growth is 120% in [1]; 88.8% in [2]; 105% in experiment [3]; 88.2% in experiment [4]; 107% in experiment [5]; 106% in experiment [6]. In addition, the growth is 104% in experiment [7]; 107% in [8]; 99.8% in experiment [9]; 103% in experiment [10]; 107% in experiment [11]; 99.8% in experiment [12]. Besides, the growth is 97.7% in [13], 105% in experiment [14] and 109% in experiment [15].

As to `O=C(NC1CC1)c1ccc(-c2nc3ccc4[nH]ncc4c3c3c2CCCC3)cc1`, the growth was 32.2% in experiment [1]; 50.5% in experiment [2]; 38.8% in [3]; 61.6% in [4]; -7.43% (active) in experiment [5]; 22.7% in experiment [6]. The growth is 58% in experiment [7]; 4.47% (active) in experiment [18]; 72.1% in [8]; 29.5% in [10]; 11.5% in experiment [11]; 18.7% in experiment [12]. Moreover, the growth in experiment [13] was 38.6%; in [14] it was 17%; in experiment [15], 51.1%; in [16], 24.4%.
